# Experimental data from PubChem BioAssay AID720706 (Broad Institute, 2013).
# The whole screen tested about 350,000 compounds, of which about 5,500 (1.6%) were called active.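 The calls were made as follows: active = significant combined selectivity score with lowered wild-type GFP, culture density cut under 30%, mutant RFP and density less affected; inactive = any of these conditions unmet.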 For the sample, actives were picked, then their nearest neighbours and some compounds at random.
# Assay: reduced GFP signal of wild-type E. coli, primary screen, bacterial rRNA inhibitor project, GFP/RFP fluorescence, OD600, single point (AID 720706)
# Details: E. coli WT GFP vs humanized-ribosome RFP mutants, 24 h; GFP signal change (wild-type ribosome): stronger effect = lower value, DMSO median 0, no signal -100; OD600 change: measured here: OD600 growth, DMSO median 0, no signal -100; RFP signal change: measured here: RFP humanized mutant strains, DMSO median 0, no signal -100, concentration not given here
SMILES,GFP signal change (wild-type ribosome),OD600 change,RFP signal change
C[C@@H]1CCCCO[C@H](CN(C)C(=O)CCCN(C)C)[C@@H](C)CN([C@@H](C)CO)C(=O)c2cc(NC(=O)c3ccncc3)ccc2O1,3.33% (inactive),12.1%,-1.91%
CC(=O)N1CCC(N(C(=O)Nc2ccc(Cl)cc2)C(C)C)CC1,-25.5% (active),-18%,-0.55%
O=[N+]([O-])c1cccc(/C([O-])=C(/C(=S)Nc2ccccc2F)[n+]2ccccc2)c1,4.97% (inactive),13.1%,6.65%
O=C(Cc1ccc(Cl)cc1)NC1CCS(=O)(=O)C1 (centres undefined),-9.2% (inactive),1.76%,1.96%
CC(C)CNc1ncnc2c1cnn2Cc1ccc(Cl)cc1,-36.1% (active),-17.1%,-0.858%
CCc1noc(C)c1C(=O)Nc1nc(-c2ccccc2)cs1,-30.7% (active),-24.6%,-5.38%
COc1ccc(C)cc1N(CC(=O)NC(C)c1ccccc1)S(C)(=O)=O (centres undefined),7.63% (inactive),6.56%,4.34%
CO[C@@H]1CN(C)C(=O)c2ccc(NS(=O)(=O)c3ccc(Cl)cc3)cc2OC[C@@H](C)N(C)C[C@@H]1C,-0.718% (inactive),1.84%,-0.00025%
Cc1c(-c2ccccc2)n[nH]c1C(=O)N=Nc1c(O)[nH]c2ccccc12,-5.9% (inactive),-4.62%,2.09%
COc1ccc(Cl)cc1NC(=O)C(C)N1CCc2ccccc21 (centres undefined),-31% (active),-24.4%,-3.11%
N#C[C@H]1[C@@H](c2ccc(C#CC3CCCC3)cc2)[C@H](CO)N1C(=O)Nc1ccc(F)cc1,-20.3% (inactive),-36.1%,20.2%
COc1ccc(NC(=O)Nc2cccc3c2O[C@@H](CN(C)S(=O)(=O)c2cn(C)cn2)[C@H](C)CN([C@@H](C)CO)C3=O)cc1,-1.33% (inactive),-1.5%,-0.415%
O=C1C(Sc2cccc(F)c2)=C[C@@]2(O)CC[C@@H](O)[C@]1(Sc1cccc(F)c1)[C@H]2O,-37% (active),-28.5%,-4.19%
CO[C@@H]1CN(C)C(=O)c2cc(NC(=O)C3CC3)ccc2OC[C@@H](C)N(C(=O)NC(C)C)C[C@@H]1C,2.5% (inactive),1.51%,-0.768%
CN(C)CCCNC(=O)C[C@H]1CC[C@H]2[C@@H](COC[C@H](O)CN2C(=O)c2ccncc2)O1,1.62% (inactive),1.82%,-2.93%
CCCSC1=C(C#N)C(c2ccccc2C)C(C(=O)OC)C(=O)N1 (centres undefined),-10.9% (inactive),-3.33%,-1.26%
CN1CCN(CCNC(=O)Nc2ccc([N+](=O)[O-])cc2)CC1,3.04% (inactive),-6.09%,-2.6%
O=C(COC(=O)Cc1c[nH]c2ccccc12)NCCc1ccccc1,1.61% (inactive),-7.07%,1.57%
Cc1nc2ccc(NC(=O)C3CCCCC3)cc2s1,-1.32% (inactive),-0.83%,-0.607%
COc1ccc(CCNC(=O)Cc2ccc(C)cc2)cc1OC,1.64% (inactive),11.3%,-4.01%
Cc1ccc(NC(=O)Nc2cc(-c3ccccc3)nn2C)cc1Cl,-40.1% (active),5.55%,-13.4%

SMILES,GFP signal change (wild-type ribosome),OD600 change,RFP signal change
COC(=O)C1=C(C)N(Cc2ccc(C(F)(F)F)cc2)C(=NCc2ccccc2)NC1c1ccccc1C(F)(F)F (centres undefined),-44.7% (inactive),-75.3%,-10.2%
O=C(O)Cc1ccc(NC(=O)Nc2cccc3ccccc23)cc1,-0.412% (inactive),0.56%,-3.8%
COc1cccc(C#Cc2ccc([C@@H]3[C@H]4CN(C(=O)Cc5ccccc5)CC(=O)N4[C@H]3CO)cc2)c1,-5.04% (inactive),-9.42%,27.5%
O=C1COc2ccc(C(=O)COC(=O)C3CC(O)CN3S(=O)(=O)c3ccc(Cl)cc3)cc2N1 (centres undefined),-11.8% (inactive),-8.3%,1.61%
CNC(=O)C[C@H]1CC[C@H]2[C@H](COc3ccc(NC(=O)Nc4ccc(F)cc4)cc3C(=O)N2C)O1,1.92% (inactive),1.94%,-3.24%
COc1ccc(CN(C)C[C@@H]2Oc3ccc(NS(=O)(=O)c4cn(C)cn4)cc3C(=O)N([C@@H](C)CO)C[C@@H]2C)cc1,2.98% (inactive),9.11%,-0.744%
CC(C)NC(=O)Nc1ccc2c(c1)C(=O)N([C@@H](C)CO)C[C@H](C)[C@H](CN(C)C(=O)Nc1ccc(F)cc1)OCCCC[C@@H](C)O2,9.43% (inactive),11.5%,-1.2%
C[C@H](NC(=O)N(C)C[C@@H]1OCc2ccccc2-c2ccccc2C(=O)N([C@H](C)CO)C[C@@H]1C)c1ccccc1,-0.824% (inactive),6%,-2.69%
CCCN(C)C[C@@H]1OCCCC[C@H](C)Oc2ccc(NS(=O)(=O)c3ccc(C)cc3)cc2C(=O)N([C@H](C)CO)C[C@@H]1C,-0.00475% (inactive),-4.83%,1.63%
S=C(NCc1ccco1)Nc1ccc2c(c1)OCCO2,9.78% (inactive),8.22%,-0.482%
CC1CCN(C(=O)CCNC(=O)c2ccccc2)CC1,9.31% (inactive),16.3%,-0.0995%
CCOc1ccc(NS(=O)(=O)c2ccc(C)c(C(N)=O)c2)cc1,2.05% (inactive),7.61%,0.34%
Cc1ccc2sc(NNC(=O)c3ccc4c(c3)OCCO4)nc2c1C,-7.09% (inactive),-13.5%,7.46%
O=C(c1ccncc1)N1CC(=O)N2[C@H](CO)[C@H](c3ccc(-c4ccccc4F)cc3)[C@@H]2C1,3.75% (inactive),-1.79%,-0.215%
CN1C(=O)c2cc(NC(=O)c3ccccc3)ccc2OC[C@@H]2O[C@@H](CC(=O)NC3CCCC3)CC[C@H]21,0.592% (inactive),4.01%,0.386%
Cc1c(/C=N\NC(=O)c2cc3ccccc3o2)c2ccccc2n1C,-23.4% (active),-4.47%,6.38%
CCCNC(=O)N(C)C[C@@H]1Oc2ncc(C#CCc3ccccc3)cc2C(=O)N([C@@H](C)CO)C[C@H]1C,2.5% (inactive),-2.83%,-0.346%
CC1CN(c2nc(Nc3ccccc3)nc(N)c2[N+](=O)[O-])CC(C)O1 (centres undefined),-35.4% (inactive),-33.8%,-0.525%
COc1ccc(C(=O)C2CCCN(C(=O)c3ccc(OC)o3)C2)c(C)c1 (centres undefined),-3.94% (inactive),-8.41%,-1.22%
C[C@@H]1CN([C@@H](C)CO)S(=O)(=O)c2ccc(C#C[C@@H](C)O)cc2O[C@@H]1CN(C)C(=O)Cc1ccccn1,3.39% (inactive),0.98%,-0.13%
O=C([C@H]1[C@H](CO)[C@H]2Cn3c(ccc(-c4ccccc4)c3=O)[C@@H]1N2Cc1cccnc1)N1CCOCC1,5.29% (inactive),5.22%,0.504%

SMILES,GFP signal change (wild-type ribosome),OD600 change,RFP signal change
O=S(=O)(NCCc1ccc(F)cc1)c1cccc2cccnc12,-26.1% (inactive),-23%,-1.09%
COc1ccc(CN2CCN(Cc3ccc(OC)c(OC)c3OC)CC2)cc1,13.2% (inactive),19.1%,-0.244%
CC(C)c1ccc(NC(=S)NC2CC3C=CC2C3)cc1 (centres undefined),-37.3% (inactive),-66.8%,0.867%
COc1ccc2c3c(n(C)c2c1)[C@H](CO)N(Cc1cccnc1)CC31CCN(Cc2cccnc2)CC1,-3.41% (inactive),7.26%,0.685%
CCc1nc2ccccc2c(C(=O)NCc2ccc(OC)cc2)c1C,-3.42% (inactive),-5.87%,-3.53%
Cc1cccc(-c2ccc([C@@H]3[C@@H](CO)N4CCCCN(S(=O)(=O)c5cccs5)C[C@H]34)cc2)c1,-37.8% (active),-24.1%,-1.67%
c1ccc2sc(NN=C3CCCC3)nc2c1,-34.8% (active),-19.9%,0.135%
Cc1cc(C)n(S(=O)(=O)c2cccc([N+](=O)[O-])c2)n1,5.54% (inactive),9.05%,1.61%
COc1ccccc1C(=O)NCCn1cc(SCC(=O)NCc2ccco2)c2ccccc21,-24.1% (active),-15.6%,1.51%
CC(C)(C)c1ccc(Oc2ccc(N)cc2)cc1,-34% (active),-27.1%,-4.06%
Cc1ccc(OCCCC(=O)NC(C)c2ccccc2)c(C)c1 (centres undefined),-20.1% (active),-9.71%,4.93%
C[C@H]1CCCCO[C@H](CN(C)S(=O)(=O)c2ccc(Cl)cc2)[C@@H](C)CN([C@@H](C)CO)C(=O)c2cc(NC(=O)Nc3ccc4c(c3)OCO4)ccc2O1,2.33% (inactive),1.85%,-3.19%
COCC(=O)N1CC(=O)N2[C@H](CO)[C@@H](c3ccc(C#CC4CCCCC4)cc3)[C@@H]2C1,-1.52% (inactive),-39.4%,13.9%
CCOc1ccc(-c2nc(N)ncc2-c2ccccc2OC)c(O)c1,-28.9% (active),-3.55%,-5.66%
C[C@@H]1CN([C@H](C)CO)C(=O)c2cc(-c3cccc(F)c3)cnc2O[C@@H]1CN(C)C,2.27% (inactive),6.45%,-2.92%
CCC(C)CN1C(=O)CN(S(C)(=O)=O)CC1(C)C(=O)Nc1ccc2c(c1)OCCO2 (centres undefined),11.4% (inactive),6.25%,0.462%
O=C(NCC[C@@H]1CC[C@@H](NC(=O)c2ccccc2F)[C@H](CO)O1)c1ccc2c(c1)OCO2,0.211% (inactive),0.175%,-1.31%
Cc1ccc(N2C(=O)SC(N(CC(=O)O)c3ccc(C)cc3)C2=O)cc1 (centres undefined),-19.1% (active),-12.3%,8.05%
Cc1cc(C)c(C#N)c(SCc2[nH]nc3c2C(c2ccccc2)C(C#N)=C(N)O3)n1 (centres undefined),-19.3% (active),-14.2%,7.29%
CC(CNC(=O)Cn1cnc2c(OCc3ccccc3)ncnc21)c1ccccc1 (centres undefined),8.65% (inactive),14.8%,2.69%
C[C@@H]1CN([C@@H](C)CO)S(=O)(=O)c2ccc(-c3ccc(F)cc3)cc2O[C@H]1CN(C)C(=O)c1ccccc1F,-8.04% (inactive),-21%,-3.3%
